Results: the supplement of paper PMC3545927
The list shows a part of the results. The true hit rate is not given.

Target: furin, P09958
Experiment: furin cleavage Z-score vs untreated control; higher = more cleavage, active = 3.5 or more, inactive = 1 or less, 8 variable residues between constant flanks
In short: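 Furin cleavage was scored on 8-mer peptides joined to a cDNA oligonucleotide and bound to magnetic beads at the N-terminus. Digestion with purified furin (1:10 enzyme:substrate, 0.01 ml, 50 mM HEPES pH 7.5, CaCl2, NaCl) lasted 7.5, 15 or 30 min. Freed DNA was tagged with adapters by PCR, sequenced and counted; the cleavage Z-score is the lowess-adjusted log count versus furin-free reactions, scaled by median absolute deviation.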

Sequence of furin, P09958 (P09958 whole entry): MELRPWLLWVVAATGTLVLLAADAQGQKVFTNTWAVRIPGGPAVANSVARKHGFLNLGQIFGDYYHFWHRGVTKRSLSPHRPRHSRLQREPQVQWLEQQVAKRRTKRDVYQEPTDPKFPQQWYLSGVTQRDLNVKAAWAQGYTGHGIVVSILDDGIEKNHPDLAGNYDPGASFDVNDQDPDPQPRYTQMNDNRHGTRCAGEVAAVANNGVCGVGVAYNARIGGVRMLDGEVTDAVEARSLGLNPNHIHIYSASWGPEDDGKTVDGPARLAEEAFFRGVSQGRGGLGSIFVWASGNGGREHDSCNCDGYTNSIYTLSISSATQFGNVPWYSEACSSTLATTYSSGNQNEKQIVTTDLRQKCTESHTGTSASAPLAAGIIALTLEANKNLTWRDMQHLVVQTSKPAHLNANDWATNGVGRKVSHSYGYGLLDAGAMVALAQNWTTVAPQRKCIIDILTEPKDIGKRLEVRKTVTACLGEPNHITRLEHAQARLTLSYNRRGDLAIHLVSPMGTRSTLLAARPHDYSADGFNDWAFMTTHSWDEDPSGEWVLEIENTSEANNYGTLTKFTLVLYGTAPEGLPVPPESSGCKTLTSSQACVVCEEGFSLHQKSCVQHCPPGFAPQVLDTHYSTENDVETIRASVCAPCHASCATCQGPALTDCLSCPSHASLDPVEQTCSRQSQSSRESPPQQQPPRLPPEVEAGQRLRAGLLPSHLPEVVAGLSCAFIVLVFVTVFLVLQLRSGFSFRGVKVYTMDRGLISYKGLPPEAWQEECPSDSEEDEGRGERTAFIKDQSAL

Sequence | furin cleavage Z-score (7.5 min) | furin cleavage Z-score (15 min) | furin cleavage Z-score (30 min)
CARAAVCTRGAGNASASA [HC751] | 0.0348 (inactive) | -0.103 (inactive) | -0.127 (inactive)
CAISWCLWWLAGNASASA [HC580] | -1.57 (inactive) | -0.298 (inactive) | -1.76 (inactive)
CARRIRPTHPAGNASASA [FS-3048] | -1.48 (inactive) | -0.376 (inactive) | -2.07 (inactive)
CAPCTTPCSGAGNASASA [HC1959] | -0.283 (inactive) | -0.0949 (inactive) | 0.269 (inactive)
CARTRRQDIRAGNASASA [FS-2836] | 3.19 | 3.96 (active) | 4.46 (active)
CATVTESDIRAGNASASA [HC1484] | -1.23 (inactive) | -2.19 (inactive) | -1.8 (inactive)
CARFRRQQWKAGNASASA [FS-2416] | -0.28 (inactive) | -0.542 (inactive) | -0.363 (inactive)
CAREERSWFRAGNASASA [FS-2910] | 1.59 | -0.354 (inactive) | -1.01 (inactive)
CASPPVPPPRAGNASASA [HC1321] | 0.641 (inactive) | 2.74 | 1.49
CARFRRQDIRAGNASASA [FS-2664] | 2.04 | 2.56 | 4.18 (active)
CARHPRSPPRAGNASASA [FS-2679] | 2.12 | 2.59 | 4.01 (active)
CARFRRLWPCAGNASASA [FS-1705] | -0.433 (inactive) | -0.574 (inactive) | 0.464 (inactive)
CADQMEECSQAGNASASA [HC1822] | -1.95 (inactive) | 0.171 (inactive) | 0.415 (inactive)
CAVQCCSMSYAGNASASA [HC2022] | -0.966 (inactive) | 0.322 (inactive) | 0.723 (inactive)
CADLCGSVFLAGNASASA [HC300] | -2.25 (inactive) | -0.764 (inactive) | -0.906 (inactive)
CASDGSWSTVAGNASASA [HC1361] | 1.87 | 1.47 | 0.994 (inactive)
CARWKRPIDLAGNASASA [FS-3131] | -0.222 (inactive) | 0.7 (inactive) | 0.99 (inactive)
CARAKRQKDFAGNASASA [FS-2885] | 3.42 | 4.84 (active) | 4.86 (active)
CARWKRGLDWAGNASASA [FS-3214] | 7.21 (active) | 8.26 (active) | 10.3 (active)
CARWKRNLDFAGNASASA [FS-2199] | 6.47 (active) | 7.97 (active) | 10.7 (active)
CARWKRPAFTAGNASASA [FS-1806] | -0.259 (inactive) | 0.293 (inactive) | -0.665 (inactive)
CALHTPGCVPAGNASASA [HC271] | -1.15 (inactive) | -0.17 (inactive) | 0.0406 (inactive)

Sequence | furin cleavage Z-score (7.5 min) | furin cleavage Z-score (15 min) | furin cleavage Z-score (30 min)
CAWIWFCLLLAGNASASA [HC1656] | -0.725 (inactive) | -0.337 (inactive) | -0.583 (inactive)
CAKWSRHRRMAGNASASA [FS-175] | 11.5 (active) | 12.9 (active) | 11.2 (active)
CATQRRGRTGAGNASASA [HC903] | -0.796 (inactive) | -0.169 (inactive) | -0.351 (inactive)
CATQSRIRRMAGNASASA [FS-511] | 5.23 (active) | 7.4 (active) | 6.25 (active)
CAMRAFQRRMAGNASASA [FS-276] | -1.44 (inactive) | -1.21 (inactive) | -0.935 (inactive)
CAMRLRIRRMAGNASASA [FS-1601] | 10.1 (active) | 8.78 (active) | 9.1 (active)
CASQSRIRRMAGNASASA [FS-504] | 9.85 (active) | 9.09 (active) | 8.46 (active)
CACWPRHRRVAGNASASA [FS-1314] | 0.553 (inactive) | 1.38 | 2.27
CANIEEVALSAGNASASA [HC841] | 0.342 (inactive) | 0.83 (inactive) | -1.19 (inactive)
CAIKKRFQTTAGNASASA [FS-1881] | -0.863 (inactive) | -1.06 (inactive) | -0.368 (inactive)
CAIKKRRRRRAGNASASA [FS-33] | 7.42 (active) | 7.44 (active) | 6.1 (active)
CAFYLRRRRRAGNASASA [FS-527] | 2.84 | 3.02 | 3.78 (active)
CASMVGNWAKAGNASASA [HC342] | 1.34 | 0.0553 (inactive) | 0.702 (inactive)
CASKPCSAHLAGNASASA [HC2494] | 1.46 | 0.933 (inactive) | 0.45 (inactive)
CAACPRRARGAGNASASA [FS-1297] | -0.34 (inactive) | -0.615 (inactive) | -0.259 (inactive)
CASQARLGRIAGNASASA [FS-301] | -1.06 (inactive) | -0.739 (inactive) | -0.311 (inactive)
CATRARLSRPAGNASASA [FS-1098] | -0.0765 (inactive) | -0.0832 (inactive) | -0.467 (inactive)
CAARARLGRQAGNASASA [FS-400] | 5.77 (active) | 6.39 (active) | 5.75 (active)
CAARPRRARQAGNASASA [FS-1585] | 9.65 (active) | 12 (active) | 7.48 (active)
CAARARLPRDAGNASASA [FS-1185] | 9.09 (active) | 9.62 (active) | 6.75 (active)
CAARGRGGRDAGNASASA [FS-978] | 0.0621 (inactive) | -0.261 (inactive) | -0.608 (inactive)
